IL1B secr inh: inflammasome signaling inhibition, IL-1 beta readout. activity change, % at 57.5 µM. THP-1 LPS/ATP IL-1B secretion, AlphaLISA, 16 h; hits give low values. 360,000 tested, 4.7% active; in the data active means activity change below about -50%; inconclusive means mostly about -30% to -49%
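Secreted IL-1B measured by AlphaLISA bead assay after 16 h compound exposure of THP-1 cells; compounds (final up to 57.5 uM) added 1 h before LPS (250 ng/mL) and ATP (1.25 mM) stimulation; lower signal means less secretion.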
HT1080 IDH1KD tx: kills HT-1080 cells with IDH1 knockdown; 360,000 tested, 2% active; Potency, µM (highest dose often 46.1 µM), usual class: cytotoxic; HT-1080 IDH1 knockdown viability, ATP luminescence, 48 h
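After a 2 h attachment period, IDH1KD HT-1080 cells took pin-transferred compound for 48 h at 37 °C; ATP-based luminescence after 10 min room-temperature reagent incubation reported viability.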
DT40 TDP1 CPT: DT40-hTDP1 cell growth loss with CPT; chicken DT40 Tdp1-/-;hTDP1 cells + 20 nM CPT, ATP luminescence, 48 h; Potency, µM (titrated, usually from 46.2 µM), actives largely listed as inhibitors; 420,000 tested, 12% active; AID 686979; further: nearly all actives have a fitted effect of over 55% in size
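Chicken DT40 Tdp1-/- cells stably complemented with human TDP1 were seeded at 400 cells/well in medium containing 20 nM camptothecin, exposed to pin-transferred compounds, and grown at 37 °C for at least 48 hr. Viability was read as ATP luminescence.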
ELG1 DNA repair: inhibitors of ELG1-dependent DNA repair in HEK293T cells | AID 504467 | Potency, µM (top dose mostly 46.1 µM), hits mostly inhibitors | HEK293T ELG1-luciferase reporter, luminescence, 16 h; DNA damage induced by 5-fluorouridine | 330,000 tested, 2.3% active; further: nearly all actives have a fitted effect of over 55% in size
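In this reporter screen, reduction of luminescence relative to DMSO vehicle indicated activity. Compounds and 5-fluorouridine were added together to 2,000 cells per well, incubated for 16 hr at 37 °C, then developed with ONE-Glo.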
TDP1 cell noCPT: qHTS for Inhibitors of human tyrosyl-DNA phosphodiesterase 1 (TDP1): qHTS in cells in absence of CPT. DT40 Tdp1-/- hTDP1 cells, no CPT, ATP luminescence, 48 h. Potency, µM (highest dose often 46.2 µM), most hits filed as inhibitors. 420,000 tested, 15% active. AID 686978, 2013; further: nearly all actives have a fitted effect of over 55% in size
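Cells were dispensed at 400 per well, compounds added by pin tool, plates incubated ≥48 hr at 37 °C, then CellTiter-Glo added for 30 min at room temperature before luminescence reading. Line: DT40 Tdp1-/- complemented with hTDP1; camptothecin omitted.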
HT1080-NT tox: kills 2HG-producing HT-1080-NT fibrosarcoma cells. HT-1080-NT fibrosarcoma viability, CellTiter-Glo ATP luminescence, 48 h. Potency, µM (highest dose often 46.1 µM), hits mostly cytotoxic. 360,000 tested, 1.6% active;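 further: NT is the 2HG producing partner of a matched IDH1 knockdown line; nearly all actives have a fitted effect of over 55% in size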
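HT-1080-NT; 750 cells/well; 5% FBS RPMI; 48 h compound, 37 degrees C; CellTiter-Glo luminescence; curve fitting and curve-class assignment.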
Of the large screens only hits and unclear results are named; the others gave an inactive call. Shown are actives, neighbours in structure and some others; about 19% of the full set was active somewhere. Unless noted, the call rests on the fitted dose curve; in most records, active means well fitted curve in the direction sought with a large enough effect; inconclusive means small, poorly fitted or top-dose-only effect, or another doubt; inactive means no such curve, though single readings can be large; an effect the other way counts as inactive or inconclusive.

Cc1cc(C)cc(N(CC(=O)Nc2ccc(-c3nc4ccc(C)cc4s3)cc2)S(C)(=O)=O)c1	HT1080 IDH1KD tx inconclusive, DT40 TDP1 CPT 23.1µM, ELG1 DNA repair inconclusive, TDP1 cell noCPT 14.6µM, HT1080-NT tox inconclusive
COc1ccc(OC)c(C(=O)/C=C/c2cccnc2)c1	IL1B secr inh -98.4, HT1080 IDH1KD tx inconclusive, DT40 TDP1 CPT inconclusive, ELG1 DNA repair inconclusive, TDP1 cell noCPT 11.6µM, HT1080-NT tox 20.6µM
CCOc1ccc(Br)cc1CNc1ccc2c(c1)OCCO2	IL1B secr inh inconclusive
COc1ccc(C(C)=O)cc1Cn1c(C)c(C(=O)NCc2ccc(C(C)C)cc2)sc1=O	DT40 TDP1 CPT inconclusive, TDP1 cell noCPT inconclusive (no result: ELG1 DNA repair)
COc1ccc(CN(C)C(=O)Cn2ccc(N)nc2=O)cc1OC	none
CCn1nnc2cc(C(=O)Nc3ccc(C)c(Cl)c3)ccc21	none (no result: IL1B secr inh, HT1080 IDH1KD tx, ELG1 DNA repair, HT1080-NT tox)
CCOc1ccccc1OCCCC(=O)Nc1cc(S(=O)(=O)N2CCOCC2)ccc1OC	ELG1 DNA repair inconclusive, TDP1 cell noCPT inconclusive
COc1ccc(CNC(=O)c2sc(=O)n(Cc3cc(C(C)=O)ccc3OC)c2C)cc1	DT40 TDP1 CPT 23.1µM, TDP1 cell noCPT 13µM (no result: ELG1 DNA repair)
COC(=O)c1cccc(C(=O)N2CCc3c(C(=O)OC)c(OCc4ccccn4)cc(=O)n3CC2)c1	none (no result: IL1B secr inh, HT1080 IDH1KD tx, ELG1 DNA repair, HT1080-NT tox)
CCC1CCCCN1C(=O)Cn1c(=O)n(-c2ccccc2C(F)(F)F)c(=O)c2c(C)c(C(=O)N(C)C)sc21 (stereo unspecified)	none (no result: IL1B secr inh, HT1080 IDH1KD tx, ELG1 DNA repair, HT1080-NT tox)
COC(=O)c1ccc(Cn2c(C)c(C(=O)NCc3ccc([N+](=O)[O-])cc3)sc2=O)o1	DT40 TDP1 CPT inconclusive, TDP1 cell noCPT inconclusive (no result: ELG1 DNA repair)
CN(C(=O)Cn1cc(S(=O)(=O)N2CCN(c3ccccc3F)CC2)c2ccccc2c1=O)c1ccc(Cl)cc1	none (no result: IL1B secr inh, HT1080 IDH1KD tx, ELG1 DNA repair, HT1080-NT tox)
O=C(/C=C/c1ccc([N+](=O)[O-])cc1)c1cccs1	DT40 TDP1 CPT inconclusive, TDP1 cell noCPT inconclusive
Cc1cc(C)c(NC(=O)/C(C#N)=C/c2ccc(OCc3ccc(F)cc3)cc2)c(C)c1	DT40 TDP1 CPT 2.6µM, ELG1 DNA repair inconclusive, TDP1 cell noCPT 6.5µM
CC1CN(S(=O)(=O)c2cc(C(=O)NCCC3=CCCCC3)ccc2Cl)CC(C)O1 (stereo unspecified)	DT40 TDP1 CPT 18µM, ELG1 DNA repair inconclusive, TDP1 cell noCPT 15µM, HT1080-NT tox inconclusive
CC1Sc2ccc(S(=O)(=O)NCCc3ccccc3)cc2NC1=O (stereo unspecified)	DT40 TDP1 CPT 20.6µM, TDP1 cell noCPT 23.1µM
Cc1ccc(C)c(N(C(=O)Cn2nnc3ccccc32)C(C(=O)NC(C)(C)C)c2ccsc2)c1 (stereo unspecified)	DT40 TDP1 CPT 23.1µM, ELG1 DNA repair inconclusive, TDP1 cell noCPT inconclusive
c1ccc2c(c1)[nH]c1c(N3CCOCC3)ncnc12	DT40 TDP1 CPT 16µM, ELG1 DNA repair inconclusive, TDP1 cell noCPT 13µM
Cc1nnc(-c2cccc(Br)c2)c2cn(-c3ccccc3Cl)nc12	IL1B secr inh inconclusive, DT40 TDP1 CPT 23µM, TDP1 cell noCPT inconclusive
Cn1c(=O)c2c(nc(CN3CCc4ccccc4C3)n2CC(=O)c2ccccc2)n(C)c1=O	HT1080 IDH1KD tx inconclusive, DT40 TDP1 CPT 18µM, TDP1 cell noCPT 26µM, HT1080-NT tox inconclusive (no result: ELG1 DNA repair)
Cc1cccc(-c2nnn3c2nc(NCCc2ccc(S(N)(=O)=O)cc2)c2cc(Cl)ccc23)c1	DT40 TDP1 CPT 9.2µM, TDP1 cell noCPT 5.8µM (no result: IL1B secr inh, HT1080 IDH1KD tx, ELG1 DNA repair, HT1080-NT tox)
Cc1cc(SCC(=O)N2c3ccccc3NC(=O)CC2C)nc2ccccc12 (stereo unspecified)	DT40 TDP1 CPT inconclusive, TDP1 cell noCPT 16.4µM (no result: ELG1 DNA repair)
Cc1c(C(=O)NCc2ccccc2C(F)(F)F)sc(=O)n1Cc1ccc(Cl)c(Cl)c1	IL1B secr inh -72.2, DT40 TDP1 CPT inconclusive, TDP1 cell noCPT inconclusive, HT1080-NT tox inconclusive (no result: ELG1 DNA repair)
CCc1cnc(Nc2nc(C(N)c3ccccc3Cl)cs2)nc1 (stereo unspecified)	DT40 TDP1 CPT inconclusive, TDP1 cell noCPT inconclusive (no result: ELG1 DNA repair)
CCOc1ccc2ccccc2c1CNCCCN1CCOCC1	TDP1 cell noCPT inconclusive (no result: ELG1 DNA repair)
CC1Sc2ccc(S(=O)(=O)CCC(=O)N(C)Cc3ccccc3)cc2NC1=O (stereo unspecified)	DT40 TDP1 CPT 18.4µM, TDP1 cell noCPT inconclusive
